# GalR3 antagonist = GalR3 antagonists in HEK293 cells, primary screen, cell-based, fluorescence readout; HEK293 GalR3-CNG cAMP membrane potential fluorescence; galR3 body fused to GalR1 C-terminus; actives 0.44% (n = 360,000); inhibition, % at 3 µM; AID 651719, 2012;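 active = inhibition above the screen-wide average plus 3 SD, cut at about 13% in these data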;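 also: forskolin and galanin both at EC90 stimulate the cells; cAMP rise reported by CNG channel membrane potential dye signal; 0% = forskolin plus galanin with DMSO and 100% = forskolin alone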
# NCOA3 inh = SRC3 coactivator transcriptional activity inhibitors, primary screen, cell-based, luminescence; HEK293 GAL4-SRC3 luciferase reporter; Nuclear receptor coactivator 3 (Homo sapiens), Q9Y6Q9; inhibition, % at 3.6 µM; actives 0.17% (n = 360,000);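 active = inhibition above a per-campaign cutoff, the mean of all compounds plus 3 SD, cut at about 60% in these data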;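 also: 0% = DMSO-treated cells and 100% = gossypol-treated cells at 36 µM; higher means less SRC3-driven luciferase light from the GAL4 reporter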
# Target sequence (Q9Y6Q9 whole entry, looked up, the tested form may be a part): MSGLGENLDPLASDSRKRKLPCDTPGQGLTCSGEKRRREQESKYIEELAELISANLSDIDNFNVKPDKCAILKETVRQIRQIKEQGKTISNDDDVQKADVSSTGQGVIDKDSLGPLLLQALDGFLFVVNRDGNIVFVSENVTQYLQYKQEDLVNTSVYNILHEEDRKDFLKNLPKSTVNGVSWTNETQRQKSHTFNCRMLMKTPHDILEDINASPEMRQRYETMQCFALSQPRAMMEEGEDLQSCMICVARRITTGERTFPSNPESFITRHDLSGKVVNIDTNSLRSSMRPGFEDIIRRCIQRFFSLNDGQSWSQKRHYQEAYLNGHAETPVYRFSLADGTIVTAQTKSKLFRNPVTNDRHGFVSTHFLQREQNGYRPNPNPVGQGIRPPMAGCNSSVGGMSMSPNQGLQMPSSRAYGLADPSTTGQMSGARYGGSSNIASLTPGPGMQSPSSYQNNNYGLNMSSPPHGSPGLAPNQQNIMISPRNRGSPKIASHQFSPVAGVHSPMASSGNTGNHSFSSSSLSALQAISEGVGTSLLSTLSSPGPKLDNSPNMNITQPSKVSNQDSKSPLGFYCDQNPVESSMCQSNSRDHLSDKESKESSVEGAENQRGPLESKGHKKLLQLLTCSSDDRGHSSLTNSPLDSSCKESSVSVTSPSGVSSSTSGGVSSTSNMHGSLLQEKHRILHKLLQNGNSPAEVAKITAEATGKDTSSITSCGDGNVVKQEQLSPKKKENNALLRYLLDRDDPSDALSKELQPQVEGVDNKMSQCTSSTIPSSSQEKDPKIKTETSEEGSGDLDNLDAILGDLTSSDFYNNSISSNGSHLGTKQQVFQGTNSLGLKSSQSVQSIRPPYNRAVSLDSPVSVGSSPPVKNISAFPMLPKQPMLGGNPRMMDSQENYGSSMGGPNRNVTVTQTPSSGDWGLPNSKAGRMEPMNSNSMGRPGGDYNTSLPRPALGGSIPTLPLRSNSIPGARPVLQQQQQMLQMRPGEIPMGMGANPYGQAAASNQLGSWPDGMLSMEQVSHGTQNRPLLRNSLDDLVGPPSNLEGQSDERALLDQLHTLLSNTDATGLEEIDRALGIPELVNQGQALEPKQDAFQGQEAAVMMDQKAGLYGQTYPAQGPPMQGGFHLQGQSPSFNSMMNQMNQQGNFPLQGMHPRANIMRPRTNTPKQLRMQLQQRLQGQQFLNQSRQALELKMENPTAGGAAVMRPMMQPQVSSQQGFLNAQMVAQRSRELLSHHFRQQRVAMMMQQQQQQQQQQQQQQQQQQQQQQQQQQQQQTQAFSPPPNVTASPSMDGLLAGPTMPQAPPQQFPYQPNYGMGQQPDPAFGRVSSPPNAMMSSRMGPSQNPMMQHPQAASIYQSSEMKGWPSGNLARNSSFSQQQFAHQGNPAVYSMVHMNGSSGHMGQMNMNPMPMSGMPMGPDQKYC
# NCOA2 inhibitor = inhibition of GAL4-SRC2 driven luciferase reporter, primary screen, SRC2 inhibitor project, cell-based, luminescence; Nuclear receptor coactivator 2 (Homo sapiens), Q15596; HEK293 GAL4-SRC2 luciferase reporter; inhibition, % at 9 µM; actives 0.17% (n = 370,000);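 active = inhibition above the mean inhibition of all tested compounds plus 3 SD, set per campaign, cut at about 52% in these data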;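 also: 0% = DMSO treated cells and 100% = cells given Gossypol at 36 µM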
# SRC1 inh = SRC1 coactivator transcriptional activity inhibitors, primary screen, cell-based, luminescence; Nuclear receptor coactivator 1 (Homo sapiens), Q15788; HEK293 GAL4-SRC1 luciferase reporter; actives 0.12% (n = 360,000); inhibition, % at 3.6 µM;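 active = inhibition above the campaign mean plus 3 SD, with each screening campaign given its own cutoff, cut at about 60% in these data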;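 also: 0% = DMSO treated cells and 100% = gossypol at 36 µM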
# COUP-TFII inh = NR2F2 transcriptional activity inhibitors, primary screen, cell-based, luciferase reporter, HEK293T, luminescence; HEK293T NGFI-A luciferase reporter; inhibition, % at 8.6 µM; actives 0.7% (n = 370,000); AID 686940, 2013;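 active = inhibition above a per-plate cutoff, mean inhibition of test wells between control levels plus 3 SD, cut at about 38% in these data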;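 also: cells cotransfected with COUP-TFII expression vector driving the NGFI-A reporter; 0% = median of COUP-TF2 test wells and 100% = reporter-only cells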
# LRH-1 inv ag = LRH-1 (NR5A2) inverse agonists, primary screen, cell-based, luminescence, HEK293T, StAR-luciferase reporter; Nuclear receptor subfamily 5 group A member 2 (Homo sapiens), O00482; LRH-1 transfected, 24 h; inhibition, % at 3.6 µM; actives 0.13% (n = 360,000); AID 602396, 2012;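 active = inhibition above the mean inhibition of all tested compounds plus 3 SD, cut at about 73% in these data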;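 also: 0% = DMSO wells and 100% = reporter-only cells lacking LRH-1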
# Gal4-VP16 ctr = Gal4-VP16 luciferase reporter inhibitors, counter-screen for COUP-TFII antagonist project, cell-based, luminescence, HEK293. actives 25% (n = 2,500). shares compounds with COUP-TFII inh. inhibition, % at 8.5 µM; in the data active = inhibition above about 13%
# COUP-TFII conf = NR2F2 transcriptional activity inhibitors, confirmation, cell-based, luciferase reporter, HEK293, triplicate. inhibition, % at 8.5 µM. HEK293 NGFI-A luciferase reporter, luminescence. shares compounds with COUP-TFII inh. AID 687008, 2013. actives 45% (n = 2,500);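 active = mean inhibition over three repeats above a set limit taken from the earlier primary screen, cut at about 38% in these data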;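 also: 100% = cells given the luciferase reporter alone without the COUP-TF2 vector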
# Numbers without * were called inactive; . = no result shown; ! = not active in a repeat. Most compounds without a hit are left out; they make up all but 1.1% or so of the library.
SMILES,GalR3 antagonist,NCOA3 inh,NCOA2 inhibitor,SRC1 inh,COUP-TFII inh,LRH-1 inv ag,Gal4-VP16 ctr,COUP-TFII conf
O=C(NC(Cc1ccccc1)C(=O)O)/C(=C\c1ccc(F)cc1)NC(=O)c1ccco1 (stereo not drawn),-7.6,2.3,-10.7,-5.0,8.2,-9.4,.,.
COc1ccc(NC(=O)C2Cc3c(-c4ccncc4)ccnc3O2)cc1OC (stereo not drawn),-7.2,-4.7,11.2,-0.8,4.1,-4.2,.,.
COc1ccc(Cn2c(-c3ccc(C)cc3)c[n+]3ccccc23)cc1,-2.4,49.8,6.2,61.2*,51.8*,73.1*,7.7,40.0*
CCc1ccc(Nc2n[n+](-c3ccccc3)c(-c3c(Cl)cccc3Cl)s2)cc1,-7.3,3.8,-2.4,1.2,65.5*,-3.5,15.9*,30.3
Clc1cccc(CNc2nnnn2-c2ccccc2)c1,-6.1,8.8,26.1,-41.4,38.8*,9.9,2.4,5.8
O=C(c1ccccc1I)N1CCC(Oc2cccnc2)CC1,.,.,2.2,.,16.8,.,.,.
C[C@H](O)[C@@H]1CN2CCc3c([nH]c4c(-c5ccccc5)cccc34)[C@@H]2C[C@@H]1N(C)C(=O)c1ccco1,.,.,-12.3,.,21.1,.,.,.
CC1=CC(=O)C(C(C)C)=C/C1=N\OS(=O)(=O)c1ccc(F)cc1,.,.,.,.,91.7*,.,28.8*,15.1
O=S(=O)(c1cccc(-c2cn3cccnc3n2)c1)N1CCCCCC1,-2.8,8.1,10.2,-30.6,11.6,8.3,.,.
C=CCN=c1scc(-c2ccc3c(c2)NC(=O)CO3)n1/N=C(\C)c1ccccn1,-5.5,27.5,16.5,-2.7,56.0*,36.4,12.0,62.5*
Cc1csc(SCC(=O)c2cc(C)n(Cc3cccs3)c2C)n1,-5.1,42.8,36.2,28.9,67.2*,27.8,37.2*,79.6*
O=C1NC(Cc2ccc(O)cc2)c2nc3ccc(Cl)cc3c(=O)n2-c2cc3ccccc3cc21 (stereo not drawn),-6.5,8.8,5.4,-32.8,40.6*,12.4,0.4,3.1
CCc1ccn2cc(-c3cc(-c4ccccc4)no3)nc2c1,-2.9,52.3,73.7*,44.4,87.9*,33.4,18.3*,66.6*
O=C(CSc1nnc(-c2ccccc2)n1-c1ccccc1)Nc1cccc2ccccc12,.,.,7.6,.,2.1,.,.,.
Nc1nc2c(-c3ccc([N+](=O)[O-])cc3)nnn2c2ccccc12,0.5,.,-102.1,.,-13.1,.,.,.
CCOc1ccc(-n2c(COc3ccccc3)nnc2SCc2nc3ccccc3[nH]2)cc1,.,.,0.9,.,2.3,.,.,.
COC(=O)[C@]12C[C@H](CC(=O)NCc3cccc(C(F)(F)F)c3)C(=O)N(CCc3ccc(OC)c(OC)c3)C1=C[C@H](C1CCCC1)O[C@@H]2C,.,.,-55.9,.,-6.9,.,.,.
Cc1ccc(C)c(S(=O)(=O)NCc2ccncc2)c1,2.2,11.3,28.4,1.1,42.8*,11.4,-2.6,16.6
CN=c1scc(-c2ccccc2F)n1/N=C/c1ccc[nH]1,-4.2,91.7*,90.6*,92.3*,106.5*,90.7*,86.0*,107.0*
N#CCC(=O)Nc1ccc(C(=O)OCC(=O)C23CC4CC(CC(C4)C2)C3)cc1,-4.6,-17.8,14.0,10.4,-6.0,4.3,.,.
CC1CCc2nc(N)c(C#N)c(-c3cccnc3)c2C1 (stereo not drawn),0.5,62.7*,38.5,72.5*,51.7*,41.1,14.0*,24.0
CCC(C)NC(=S)Nc1ccc(C(=O)OC)cc1 (stereo not drawn),-4.5,-8.3,14.9,12.3,39.0*,-20.3,-37.0,-12.7
FC(F)(F)c1nc(N2CCCC2)ncc1-c1nnnn1-c1ccc(Cl)cc1,-2.5,17.6,20.6,5.0,38.3*,11.9,4.1,33.0
COc1ccc(S(=O)(=O)NCc2cccnc2)cc1Br,10.5,14.2,22.5,-3.1,47.5*,9.9,5.5,39.2*
Cc1ccc(S(=O)(=O)NCc2ccc(C(=O)N3CCN(Cc4ccccc4)CC3)cc2)cc1,-6.2,16.0,16.5,19.1,48.2*,20.4,-3.0,21.7
SMILES,GalR3 antagonist,NCOA3 inh,NCOA2 inhibitor,SRC1 inh,COUP-TFII inh,LRH-1 inv ag,Gal4-VP16 ctr,COUP-TFII conf
CCOc1ccc(C(=O)O/N=C(\N)c2ccccn2)cc1,4.0,39.3,64.9*,17.0,81.2*,28.7,-93.3,-4.2
Cc1cn([C@H]2C=C[C@@H](CO)O2)c(=O)[nH]c1=O,-3.9,-6.4,-14.8,-7.7,60.7*!,-1.5,-0.6,-13.3
Cc1cc(=O)c2c(ccc3c(=O)cc(C)[nH]c32)[nH]1,-0.2,.,-13.9,.,-13.4,.,.,.
O=C(CCC1CCCN(C(=O)C2CCCC2)C1)NCc1ccc(F)c(F)c1 (stereo not drawn),-2.9,-1.1,-4.9,-14.4,-12.4,-2.3,.,.
CC(C)CNS(=O)(=O)c1ccc(CCC(=O)N2CCN(Cc3ccc4c(c3)OCO4)CC2)cc1,-1.1,3.9,-5.4,5.3,45.2*,23.9,-4.5,16.4
Cc1ccccc1C(=O)N1CCC(C(=O)Nc2ccc(C)c(S(=O)(=O)N3CCCCC3)c2)CC1,-7.2,19.9,16.3,-0.9,41.6*,11.2,-6.2,13.1
COc1ccc(C(=O)NC2CC3CCCC(C2)N3CC(C)C)cc1OC (stereo not drawn),-1.2,-4.3,-3.0,0.3,7.8,-0.8,.,.
O=C(Cn1cnc2ccccc21)Nc1ccc2c(c1)OCCCO2,-9.6,5.3,10.5,5.5,39.0*,9.7,-24.0,8.7
COC(=O)[C@]12C[C@H](CC(=O)N3CCOCC3)C(=O)N(Cc3ccccc3)C1=C[C@H](C1CCCC1)O[C@@H]2C,4.1,.,-2.2,.,-56.7,.,.,.
O=C(Nc1nc2cc3c(cc2s1)OCCO3)c1ccco1,-1.4,11.2,58.8*,0.1,68.7*,10.9,0.8,18.5
COC(=O)[C@H](C(C)C)N(Cc1cn(Cc2ccccc2)nn1)S(=O)(=O)c1ccc(F)cc1Br,.,.,14.3,.,22.5,.,.,.
Cc1cccc(CCNC(=O)c2ccc(Sc3ccccc3Cl)c([N+](=O)[O-])c2)c1,.,.,14.1,.,-26.4,.,.,.
CCc1nc2ccc(C(=O)Nc3cc(-c4ccccc4)ccc3OC)cn2c1N(C)Cc1nccs1,-5.0,15.1,8.6,12.6,50.0*,-13.9,6.1,20.7
COCCNC(=S)N(C)[C@H]1C[C@H]2c3[nH]c4c(-c5ccc6c(c5)OCO6)cccc4c3CCN2C(=O)[C@H]1[C@H](C)O,-4.6,.,20.2,.,6.4,.,.,.
OC[C@@H]1CN(Cc2ccc(-c3ccccc3)cc2)C[C@H](n2cnc3c(Nc4ccccc4)ncnc32)O1,-8.2,8.0,32.1,5.7,59.2*,-14.8,1.4,30.0
